Nrf2 block = inhibitors of Nrf2 signaling. A549 ARE-Fluc reporter, luciferase luminescence, 18-24 h. AID 504444. hit rate 2.1% among 360,000. Potency, µM (doses to about 46 µM), for the others: at the top dose activity change, negative = inhibition, usual class: inhibitors; further: potency means the concentration at half of the fitted maximal effect; on the % scale 0 is the no-effect control and ±100 the full control effect; nearly all actives have a fitted effect of over 60% in size
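Concentration-response testing used A549 ARE_Fluc cells at 5000 cells/well. Following an 18-24 h compound incubation, viability was read by fluorescence (Ex 405/Em 525) and luciferase output by luminescence.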
Nrf2 ARE act = activators of Nrf2 (ARE) signaling; AREc32 ARE-luciferase reporter (MCF7-derived line), luminescence, 24 h; hit rate 0.31% among 410,000; Potency, µM (highest dose often 46.1 µM), for inactives: top-dose activation, usual class: activators; further: potency means the concentration at half of the fitted maximal effect; % of control where 0% means no effect; nearly all actives have a fitted effect of over 65% in size
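ARE activation measured as luciferase luminescence (Steady-Glo, 30 min RT) in AREc32_Fluc cells after 24 hr compound exposure at 37 deg C, 5% CO2; cells seeded overnight at 1000/well in OPTI-MEM, 5% FBS.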
A549 tox = counter-screen for Nrf2 inhibitors: cytotoxicity in A549 cells; hit rate 0.16% among 390,000; A549 ARE-Fluc cells, CellTiter-Fluor viability, 18-24 h; Potency, µM (doses to about 46 µM), inactives show at the highest dose activity change, negative = cytotoxicity, usual class: inhibitors; further: potency means the concentration at half of the fitted maximal effect; on the % scale 0 is the no-effect control and ±100 the full control effect
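Cytotoxicity counterscreen: CellTiter-Fluor fluorescence was measured in A549 ARE_Fluc cells after 18-24 h of compound exposure in a concentration series. The subsequent BugLite luminescent read reports ARE-luciferase activity.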
IL-2 act = IL-2 activation | IL-2 activation reporter assay, cell-based qHTS; stimulated with anti-CD3/CD4/CD28 beads; in transgenic mouse T cells | hit rate 0.065% among 360,000 | activation, % (series mostly up to about 46 µM); in the data active means activation above about 50%; inconclusive means mostly about 30% to 49%; further: 0% is about no effect
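First, unstimulated transgenic mouse T cells were exposed to compound for 60 min. Next, anti-CD3/anti-CD4-coated beads with anti-CD28 were added. Finally, after 18 h at 37 degrees C, EGFP and DsRed were imaged.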
* = called active by the depositor; ? = inconclusive; / = no result shown; [ ] = remark or other dose. This is a sample that favours compounds with a hit; in the whole collection about 2.3% have one here. Unless noted, the call rests on the fitted dose curve; in most records, active means well fitted curve in the direction sought with a large enough effect; inconclusive means small, poorly fitted or top-dose-only effect, or another doubt; inactive means no such curve, though single readings can be large; an effect the other way counts as inactive or inconclusive.

SMILES | Nrf2 block | Nrf2 ARE act | A549 tox | IL-2 act
CCc1nn(CCCC(=O)NCc2ccc(OC)c(OC)c2)c(=O)c2cc3occc3n12 | -23% | 5% | 1% | /
O=C(C1CCN(S(=O)(=O)Cc2ccccc2)CC1)N1CCN(c2cccc(C(F)(F)F)c2)CC1 | 19% | -1% | -1% | /
Cc1ccccc1S(=O)(=O)N1CCN(c2nc(-c3cccs3)nc3ccccc23)CC1 | -13% | / | 7% | /
COCCCNC(=S)NNC(=O)C1CC1c1ccc(C(C)(C)C)cc1 (stereo not given) | 21µM* | -1% | -2% | -2
CCC(=O)Nc1ccc(NC(=O)CSc2nc3cc4c(cc3cc2C)CCC4)cc1 | 23µM* | -1% | ? | 0
CCn1cc2nc(SCc3ccc(F)cc3)n(Cc3ccc(Cl)cc3)c(=O)c2n1 | ? | -1% | 4% | /
COc1cc2c(c(OC)c1OC)-c1ccc(SC)c(=O)cc1C(NC(=O)c1ccccc1)CC2 (stereo not given) | ? | 7% | 18µM* | -2
CCc1ccc(C(=O)Nc2ccc(OC)c(S(=O)(=O)N3CCCCC3)c2)cc1 | 7.3µM* | 6% | -11% | 1
Cc1nn(C)c(C)c1CNC(=O)c1cc2n(n1)C(C(F)(F)F)CC(c1cccs1)N2 (stereo not given) | 18µM* | 0% | -7% | -3
COc1ccc(Nc2nc(-c3ccccc3O)nc3ccccc23)cc1 | -98% | 4% | -28% | -5
CCOc1ccc(C(=O)Nc2ccc(Cc3ccncc3)cc2)cc1Br | 15µM* | 3% | ? | -1
CCCN(Cc1cccs1)C(=O)Nc1cc(Cl)ccc1C | ? | 4% | 1% | /
COCCn1c(N)c(C#N)c2nc3ccccc3nc21 | -20% | 0% | ? | -3
Cc1ccc(S(=O)(=O)N2CCN(c3nc(-c4cnccn4)nc4ccccc34)CC2)cc1 | -11% | / | 2% | /
O=S(=O)(NC1CCCC(NS(=O)(=O)c2c(F)cccc2F)C1)c1ccc2c(c1)OCCO2 (stereo not given) | 5% | / | -5% | /
O=C1CCCC2=C1C(c1cccs1)n1nc(SCc3ccccc3F)nc1N2 (stereo not given) | 18µM* | 0% | -27% | -3
O=C(N/N=C/c1cn[nH]c1-c1ccccc1)c1ccco1 | 6% | 8.9µM* | 0% | -3
CN(C)CCCNc1cc(N2CCN(C3CCCCC3)CC2)c2noc3c2c1C(=O)c1ccccc1-3 | -5% | 5% | -18% | /
COc1ccccc1NS(=O)(=O)c1ccc(NC(C)=O)cc1 | / | 0% | -3% | 0
O=C(Nc1ccc2oc(-c3cccc4c(Br)cccc34)nc2c1)c1ccc(F)cc1 | 1% | -1% | -4% | /
CC(=O)N1CCN(Cc2nc3cc(NC(=O)c4ccc(Cl)cc4)ccc3n2C)CC1 | 10µM* | 2% | -15%[1.84 µM] | 1
c1nc(NCC2CCCO2)c2ccc(-c3ccc4c(c3)OCO4)cc2n1 (stereo not given) | ? | / | 0% | /
CCCCn1c(SCC(=O)Nc2cc(C(F)(F)F)cc(C(F)(F)F)c2)nnc1C(CC)N(C)C (stereo not given) | 13µM* | 6% | ? | -1
COC(=O)c1cccc(NC(=O)NC(=O)c2ccc(Cl)cc2)c1 | 10µM* | 0% | -21% | -1
Cc1cc(-n2c(C)cc(C(=O)CSc3nc(N)cc(=O)[nH]3)c2C)no1 | ? | 2% | -6% | -2
SMILES | Nrf2 block | Nrf2 ARE act | A549 tox | IL-2 act
COc1ccc(Br)cc1C1Nc2cccc3cccc(c23)N1 | 14% | 13µM* | -1% | -1
CN1/C(=C\C(=O)C[n+]2ccc3ccccc3c2)C(C)(C)c2ccccc21 | 10µM* | 7% | ? | -1
CC(=O)C(C)n1c(CN(C)Cc2ccccc2)nc2c1c(=O)n(C)c(=O)n2C (stereo not given) | ? | 4% | -2% | -2
CCN1C(C(=O)c2ccccc2)=C(OC(=O)COc2ccc(C)cc2)c2ccccc2S1(=O)=O | 23µM* | -1% | ? | /
O=C(c1ccc(F)cc1F)N1CCC(c2nc(-c3ccc(S(=O)(=O)N4CCCC4)cc3)no2)CC1 | 3% | 0% | 6% | /
Cc1nn(C)c(C)c1CN(C)C(=O)c1nn2c(c1Br)NC(c1cccs1)CC2C(F)(F)F (stereo not given) | 8.2µM* | 4% | 1% | -5
COc1ccccc1NC(=O)Cn1c(C)cc(=O)c2cccc(OC)c21 | 12µM* | -1% | -15% | 1

Bioassay records as filed in PubChem.
